Rango complex inh: Rango-importin beta binding inhibition; Q14974; Rango CFP/YFP FRET sensor + importin beta, 45 min; Potency, µM (top dose mostly 92.2 µM), without a hit: top-dose inhibition of complex formation; hit rate 0.031% among 340,000; AID 540263;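 note: 0% = DMSO wells and 100% = buffer wells lacking importin beta; nearly all actives have a fitted effect of over 15% in size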
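Inhibition scored from the CFP 486 nm/YFP 530 nm FRET ratio 45 min after adding 0.125 microM importin beta to 50 nM Rango biosensor preincubated 5 min with compound (room temperature, PBS with DTT, Tween-20, BSA). No-importin wells as positive control.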
Rango release inh: inhibition of RanGTP-driven Rango-importin beta dissociation; O95149+P62826; AID 540253; hit rate 0.071% among 340,000; Potency, µM (titrated, usually from 46.1 µM), for the others: at the highest dose activity change, negative = inhibition; Biochemical FRET Rango-importin beta, RanGTP-induced dissociation; note: % of control where 0% means no effect; nearly all actives have a fitted effect of over 45% in size
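Rango FRET biosensor (snurportin-1 IBB flanked by N-terminal EYFP and C-terminal CFP10) at 0.1 uM, with 0.25 uM importin beta in PBS, 1mM DTT, 0.02% Tween-20, 0.1% BSA. 0.6 uM Ran, 2mM GTP and 0.2 uM RCC1 were then added for 45 min at room temperature. Inhibition read as loss of FRET rise.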
gsp agonist: gsp mutant agonism | AID 624287 | gsp mutant cells, cAMP HTRF, 30 min | Potency, µM (titrated, usually from 76.9 µM), inactives show at the top dose activation (cAMP increase), usual class: activators | hit rate 0.13% among 340,000; active = well fitted activation curve with a large enough effect; inconclusive = small, poorly fitted or top-dose-only effect, or another doubt; inactive = no such curve, though single readings can be large or run the other way; cell line not stated here;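 note: phosphodiesterase inhibitor Ro 20-1724 added with compounds to block cAMP breakdown; nearly all actives have a fitted effect of over 60% in size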
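Cells stably selected in G418 were plated at 2000/well, grown 16-24 hr, then given compounds in DMSO with the PDE inhibitor […] (300 uM solution added) for 30 min at 37C; cAMP was read by HTRF.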
gsp antag: antagonists of gsp mutant (McCune-Albright syndrome); Potency, µM (top dose mostly 76.9 µM), for the others: top-dose activity change, negative = inhibition, actives largely listed as inhibitors; AID 624288; gsp-mutant cells, cAMP HTRF, 30 min; hit rate 0.4% among 340,000; calls by dose curve; cell line not stated here;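 note: intracellular cAMP measured with PDE inhibitor Ro 20-1724 present during compound exposure; % is set by controls: 0 for no effect and ±100 for the full control effect; nearly all actives have a fitted effect of over 65% in size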
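HTRF cAMP measurement after 30 min RT detection following 30 min, 37C compound treatment alongside […] (added as 300 uM solution) in G418-selected cells seeded at 2000/well and grown 16–24 h.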
* hit, by the source's call; ? = inconclusive; · = no result given; [ ] = remark or other dose. A selection: hits, their analogues and other compounds. The true share with any hit is near 0.66%. Unless noted, calls come from the whole dose curve. Potency is the fitted concentration of half-maximal effect.

SMILES | Rango complex inh | Rango release inh | gsp agonist | gsp antag
CC1(C)C(=O)C=C(N2CCCCC2)c2ccccc21 | · | · | 1% | ·
NC(=O)C(=O)N/N=C/c1c2ccccc2cc2ccccc12 | 2% | 15µM* | -9% | -1%
C[C@@H]1CN([C@H](C)CO)C(=O)CCCn2cc(nn2)CO[C@H]1CN(C)S(=O)(=O)c1ccc(-c2ccccc2)cc1 | · | · | -25% | ·
CCOC(=O)c1ccc(NC(=O)c2ccc3c(c2)C(=O)N(CC2CCCO2)C3=O)cc1 (stereo not drawn) | 0% | -8% | -19% | 32µM*
C#Cc1cccc(NC(=O)c2ccc3c(c2)C(=O)N(Cc2cccnc2)C3=O)c1 | -3% | 21% | 33%[15.4 µM] | 40µM*
C[C@@H]1CN([C@H](C)CO)C(=O)CCCn2nncc2CO[C@H]1CN(C)S(=O)(=O)c1ccccc1F | · | · | -74% | ·
COc1cccc2ccc(CC(O)(c3ccccc3)c3ccccc3)nc12 | · | · | -41% | ·
COc1ccc(-c2nc(NC(=O)c3ccc(OCC(=O)N4CCOCC4)c(OC)c3)sc2C)cc1 | 1% | 8% | -16% | 35µM*
COc1ccc(-n2cnc3c(N)nc(N)nc32)cc1 | -1% | -1% | 11%[15.4 µM] | -5%
CN1C(=O)C2(OCC(COc3ccc(Cl)cc3)O2)c2ccccc21 (stereo not drawn) | 1% | -11% | 4% | 35µM*
O=C1C(Cl)=C(Nc2ccccc2)C(=O)c2ccccc21 | -1% | -19% | -40% | -5%
O=C(N/N=C/c1ccc(Br)cc1)c1ccc(F)cc1 | 4% | 4% | -1% | 2%
Cc1nn(CCc2nn[nH]n2)c2nc(-c3ccc(C4CCCCC4)cc3)cc(C(F)(F)F)c12 | 4% | 0% | 15%[15.4 µM] | 11µM*

Screens deposited in PubChem by National Center for Advancing Translational Sciences (NCATS).
